According to the supplement of paper PMC10127200:
Structures can show the parent of a compound that is named as a salt.

What was measured:
Assay in all cases: Euclidean distance of Cell Painting phenotypic profile (signed KS, 77 features) to DMSO centroid (dimensionless distance); 5 or 10 uM (library dependent); higher = stronger phenotypic change vs DMSO (phenoactivity)
Conditions in all cases: 48 h
[1] = test system: 786-O
Procedure, shortened: (§1)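 Phenoactivity is computed as Euclidean distance to the median vehicle profile. The profiles, drawn from 77 Harmony features scored as signed Kolmogorov-Smirnov statistics versus same-plate vehicle wells, were corrected for plate position, correlation-weighted and replicate-averaged at the top dose. Stained cells were imaged confocally at 20X (9 fields/well) after 48 h with library compounds at 10 or 5 uM, 0.1% DMSO final, in five cancer lines and a healthy fibroblast line.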

[2] = test system: A549
Procedure, shortened: as §1

[3] = test system: DU145
Procedure, shortened: as §1

[4] = test system: FB
Procedure, shortened: as §1

[5] = test system: HEPG2
Procedure, shortened: as §1

[6] = test system: OVCAR4
Procedure, shortened: as §1

| Structure (SMILES) | Euclidean distance [1] | Euclidean distance [2] | Euclidean distance [3] | Euclidean distance [4] | Euclidean distance [5] | Euclidean distance [6] |
| --- | --- | --- | --- | --- | --- | --- |
| COc1ccnc(C[S+]([O-])c2nc3cc(-n4cccc4)ccc3[nH]2)c1C (configuration not stated) [Ilaprazole sodium] | 1.23 | 0.928 | 0.81 | 0.764 | 0.518 | 1.26 |
| N#Cc1cc(NC(=O)C(=O)O)c(Cl)c(NC(=O)C(=O)O)c1 [Lodoxamide Tromethamine] | 1.61 | 1.34 | 0.792 | 1.06 | 0.894 | 1.01 |
| O=c1cc(-c2cccc3c2Sc2ccccc2S3)oc(N2CCOCC2)c1 | 0.999 | 0.525 | 0.839 | 1.33 | 1.72 | 1.14 |
| COc1cc(/C=C/C(=O)N2CCN(CC(=O)N3CCCC3)CC2)cc(OC)c1OC [Cinepazide maleate] | 1.21 | 0.96 | 1.04 | 1.16 | 0.337 | 1.41 |
| O=C(c1ccc(OCCN2CCCCC2)cc1)c1c(-c2ccc(O)cc2)sc2cc(O)ccc12 [Raloxifene] | 2.37 | 2.49 | 2.15 | 2.23 | 2.54 | 2.52 |
| O=C(c1c(F)ccc(NS(=O)(=O)N2CC[C@@H](F)C2)c1F)c1c[nH]c2ncc(-c3cnc(C4CC4)nc3)cc12 | 1.42 | 1.86 | 2.02 | 2.6 | 1.2 | 1.44 |
| CC(=O)OCC(=O)[C@@]1(O)[C@H](C)C[C@H]2[C@@H]3CCC4=CC(=O)C=C[C@]4(C)[C@@]3(F)[C@@H](O)C[C@@]21C [Dexamethasone Acetate] | 1.08 | 2.1 | 2.41 | 1.85 | 0.691 | 1.67 |
| Cc1ccc(Cl)c(Nc2ccccc2C(=O)O)c1Cl [Meclofenamate Sodium] | 1.09 | 1.34 | 1.66 | 1.48 | 0.74 | 1.94 |
| COc1cc2/c(=N/c3ccc(Br)cc3F)nc[nH]c2cc1OCC1CCN(C)CC1 [Vandetanib (ZD6474)] | 1.3 | 2.59 | 2.38 | 2.66 | 1.7 | 2.94 |
| Cc1ccc([C@@H]2O[C@H](CO)[C@@H](O)[C@H](O)[C@H]2O)cc1Cc1ccc(-c2ccc(F)cc2)s1 [Canagliflozin] | 1.32 | 1.86 | 0.716 | 1.12 | 0.807 | 1.77 |
| COc1ccc(/C=C\c2cc(OC)c(OC)c(OC)c2)cc1O [Combretastatin A4] | 3.46 | 3.33 | 3.91 | 2.81 | 4.14 | 2.83 |
| CC1=C(C(=O)O)N2C(=O)[C@@H](NC(=O)[C@H](N)c3ccc(O)cc3)[C@H]2SC1 [Cefadroxil hydrate] | 1.09 | 0.5 | 0.78 | 0.785 | 0.893 | 0.794 |
| Cc1cc(C)nc(NS(=O)(=O)c2ccc(NC(=S)NC(=O)COc3ccc(Br)cc3Cl)cc2)n1 | 0.465 | 0.727 | 0.713 | 0.857 | 2.1 | 0.759 |
| CCOc1ccc2c(c1)C(C)=CC(C)(C)N2 [Ethoxyquin] | 0.933 | 1.17 | 0.847 | 1.62 | 0.54 | 1.95 |
| Cc1nc(N(C)C(=O)Cc2ccc(-c3ccccn3)cc2)sc1S(N)(=O)=O [Pritelivir (BAY 57-1293)] | 0.793 | 0.531 | 1.07 | 0.872 | 0.577 | 0.834 |
| CCN(CC)CCOc1ccc2c(c1)C(=O)c1cc(OCCN(CC)CC)ccc1-2 [Tilorone dihydrochloride] | 2.8 | 3.87 | 2.37 | 5.04 | 4.45 | 3.1 |
| Cc1cc(Nc2cc(CN3CCOCC3)c3nc(C)c(Cc4ccc(Cl)cc4F)n3n2)n[nH]1 | 3.25 | 3.37 | 2.63 | 1.71 | 2.95 | 3.19 |
| C[C@]12CCC3=C4CCC(=O)C=C4CC[C@H]3[C@@H]1CC[C@@]2(O)CC#N [Dienogest] | 1.53 | 0.862 | 1.61 | 1.08 | 1.12 | 1.39 |
| CC1(C)O[C@H]2CC(=O)OC[C@]23[C@H]2CC[C@@]4(C)[C@H](c5ccoc5)OC(=O)[C@H]5O[C@]54[C@]2(C)C(=O)C[C@@H]13 [Limonin] | 0.804 | 0.714 | 0.885 | 0.843 | 1.05 | 1.05 |
| C=CC(=O)N1CCC[C@@H](n2nc(-c3ccc(Oc4ccccc4)cc3)c3c(N)ncnc32)C1 | 1.76 | 2.16 | 2.61 | 2.35 | 1.42 | 2.38 |
| CN(C)CCc1c[nH]c2ccc(C[C@H]3COC(=O)N3)cc12 [Zolmitriptan] | 1.26 | 1.23 | 1.25 | 0.876 | 0.663 | 1.74 |
| CN1CCC(COc2cnc(-c3cccc(Cn4nc(-c5cccc(C#N)c5)ccc4=O)c3)nc2)CC1 | 1.74 | 3.89 | 2.96 | 2.46 | 1.76 | 1.52 |
| CC(=O)Nc1cccc(-n2c(=O)n(C3CC3)c(=O)c3c(Nc4ccc(I)cc4F)n(C)c(=O)c(C)c32)c1 | 3.52 | 3.28 | 3.33 | 3.79 | 1.56 | 1.94 |
| CC(=O)Nc1ncc([N+](=O)[O-])s1 [Nithiamide] | 0.999 | 0.607 | 0.822 | 0.606 | 2.08 | 0.885 |

| Structure (SMILES) | Euclidean distance [1] | Euclidean distance [2] | Euclidean distance [3] | Euclidean distance [4] | Euclidean distance [5] | Euclidean distance [6] |
| --- | --- | --- | --- | --- | --- | --- |
| CC(C)OC(=O)CCC/C=C\C[C@@H]1[C@@H](CC[C@@H](O)CCc2ccccc2)[C@H](O)C[C@@H]1O [Latanoprost] | 1.13 | 0.914 | 0.738 | 1.14 | 0.925 | 1.15 |
| Cc1cc(Nc2ncnc3ccc(NC4=NC(C)(C)CO4)cc23)ccc1Oc1ccn2ncnc2c1 [Irbinitinib (ARRY-380. ONT-380)] | 1.56 | 1.62 | 1.3 | 1.15 | 1.12 | 1.29 |
| COc1cc(N2CCN(C)CC2)ccc1Nc1nccc(-c2cn(C)c3cnccc23)n1 | 2.55 | 1.56 | 1.34 | 2.68 | 1.53 | 2.69 |
| Cc1ccsc1/C=C/C1=NCCCN1C [Morantel tartrate] | 0.593 | 0.834 | 0.571 | 1.19 | 0.557 | 1.21 |
| FC(F)(F)c1ccc(CNc2ccc(Cc3c[nH]c4ncc(Cl)cc34)cn2)cn1 [Pexidartinib (PLX3397)] | 1.31 | 1.41 | 1.04 | 1.53 | 2.18 | 1 |
| CCC(=O)c1c(O)cc(O)cc1O [Flopropione] | 1.34 | 0.879 | 1.2 | 1.39 | 0.447 | 1.04 |
| CO/N=C(\C(=O)N[C@@H]1C(=O)N2C(C(=O)OC(C)OC(C)=O)=C(COC(N)=O)CS[C@H]12)c1ccco1 (some centres not stated) [Cefuroxime axetil] | 0.923 | 0.763 | 0.929 | 1.28 | 1.28 | 1.41 |
| COc1ccc2cc1Oc1ccc(cc1)C[C@H]1c3cc(c(OC)cc3CCN1C)Oc1c(O)c(OC)cc3c1[C@H](C2)N(C)CC3 [Fangchinoline] | 4.67 | 4.12 | 3.78 | 4.61 | 5.01 | 4.4 |
| CN/C(=N\CCSCc1nc[nH]c1C)NC#N [Cimetidine] | 0.94 | 0.861 | 0.762 | 0.864 | 0.95 | 1.25 |
| COc1ccc2c(c1)c(CC(=O)O)c(C)n2C(=O)c1ccc(Cl)cc1 [Indomethacin] | 1.44 | 0.49 | 1.66 | 0.86 | 1.8 | 1.2 |
| CCCc1cc(C)[nH]c(=O)c1CNC(=O)c1cc(-c2ccc(N3CCN(C(C)C)CC3)nc2)cc2c1cnn2C(C)C | 1.57 | 1.62 | 1.42 | 2.34 | 1.03 | 1.18 |
| O=C(Oc1cc(S(=O)(=O)c2ccccc2)ccc1[N+](=O)[O-])c1ccc(Cl)cc1 | 1.76 | 1.8 | 1.4 | 1.14 | 1.96 | 1.27 |
| CCCCNc1ccc(C(=O)OCCN(C)C)cc1 [Tetracaine HCl] | 0.993 | 0.918 | 0.964 | 1.06 | 0.941 | 1.79 |
| COc1ccccc1N1CCN(CCN2C(=O)CC3(CCCC3)CC2=O)CC1 | 1.45 | 1.72 | 1.3 | 1.24 | 1.77 | 1.54 |
| COc1cc(Nc2ncc(F)c(Nc3ccc4c(n3)N(COP(=O)(O)O)C(=O)C(C)(C)O4)n2)cc(OC)c1OC [Fostamatinib (R788)] | 2.67 | 4.8 | 3.08 | 3.33 | 2.44 | 3.7 |
| CNCc1ccc(-c2[nH]c3cc(F)cc4c3c2CCNC4=O)cc1 | 1.61 | 1.12 | 0.651 | 1.66 | 1.33 | 1.23 |
| CN(C)[C@@H](CCOc1cccc2ccccc12)c1ccccc1 [Dapoxetine HCl] | 1.49 | 0.787 | 2.96 | 1.26 | 1.1 | 1.26 |
| O=C(O)C1=C(CSc2nnnn2CS(=O)(=O)O)CS[C@@H]2[C@H](NC(=O)[C@H](O)c3ccccc3)C(=O)N12 [Cefonicid sodium] | 0.931 | 0.892 | 0.858 | 1.26 | 0.665 | 1.46 |
| CC(=O)CCCCn1c(=O)c2c(ncn2C)n(C)c1=O [Pentoxifylline] | 1.07 | 0.613 | 1.06 | 1.39 | 0.754 | 1.67 |
| C[C@]12C=CC(=O)C=C1CC[C@@H]1[C@@H]2[C@@H](O)C[C@@]2(C)[C@H]1CC[C@]2(O)C(=O)CO [Prednisolone] | 1.51 | 2.15 | 2.31 | 1.67 | 2.12 | 2.19 |
| COC(=O)N1CCN(Cc2cccc(NC(=O)Nc3ccc(C)nc3)c2F)CC1 | 1.27 | 1.17 | 0.538 | 0.851 | 0.768 | 1.28 |
| C[C@H]1[C@H](C)CC[C@]2(C(=O)O)CC[C@]3(C)C(=CC[C@@H]4[C@@]5(C)C[C@@H](O)[C@H](O)[C@@](C)(CO)[C@@H]5CC[C@]43C)[C@H]12 [Asiatic Acid] | 0.996 | 0.839 | 1.11 | 1.04 | 1.24 | 0.885 |
| CCCCCN(C)CCC(O)(P(=O)(O)O)P(=O)(O)O [Ibandronate sodium] | 1.42 | 1.09 | 0.856 | 1.59 | 1.38 | 1.49 |
